# Compound activity from PubChem.
# Hits are enriched below; roughly 3.9% of the tested compounds scored in any of these assays.
# BRCA1 expr act: increases BRCA1 expression; Potency, µM (titrated, usually from 46.1 µM), for inactives: at the top dose activation, actives largely listed as activators; AID 624202; actives 1.1% (n = 380,000); MCF7-BRCA1-FFLuc reporter, luminescence, 48 h; response scale: scaled: vehicle 0%, 10 µM genistein 100%; note: nearly all actives have a fitted effect of over 80% in size
#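 Cells: MCF7-BRCA1-FFLuc, 2000/well. Exposure: 48 h, 37 °C, 5% CO2. Read: luminescence, 15 min post-substrate. Controls: genistein 10 microM (maximal activation), DMSO (neutral).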
# VDR inhibitor: inhibitors of human vitamin D receptor | AID 504847 | Potency, µM, for the others: max response, negative = inhibition, most hits filed as inhibitors | VDR-SRC2-3 peptide fluorescence polarization, 2 h | P11473 | actives 0.93% (n = 400,000); note: % is set by controls: 0 for no effect and ±100 for the full control effect
#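 Two reagent solutions held at 4 deg C in the dark were dispensed, compounds pinned at 23 nl, and the mixture incubated 2 h at room temperature. Read-out: fluorescence polarization of VDR–SRC2-3 peptide binding.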
# Tb PFK block: inhibitors of T. brucei phosphofructokinase. O15648. T. brucei PFK, ADP-Glo luminescence. Potency, µM (doses to about 57.5 µM), for inactives: at the top dose activity, negative = inhibition, hits mostly inhibitors. actives 0.17% (n = 330,000). AID 485367;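 note: 0% = uninhibited 1x PFK enzyme wells and -100% = no-enzyme wells; nearly all actives have a fitted effect of over 60% in size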
#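 Compounds were pin-transferred as a titration series up to 57 uM into substrate buffer (0.5 mM F6P, 0.1 mM ATP, pH 8.0), then 1.25 nM PFK was added and reactions ran 45 min before ADP-Glo detection.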
# PLK1 PBD block: PLK1 (human) polo-box domain binding inhibition; P53350; Plk1 PBD binding of FITC phosphopeptide, fluorescence polarization; Potency, µM, for inactives: max response, negative = inhibition, most hits filed as inhibitors; actives 2.8% (n = 360,000); AID 720504; note: series mostly up to about 57 µM; % is set by controls: 0 for no effect and ±100 for the full control effect; nearly all actives have a fitted effect of over 65% in size
# Target sequence (P53350 whole entry, looked up, the tested form may be a part): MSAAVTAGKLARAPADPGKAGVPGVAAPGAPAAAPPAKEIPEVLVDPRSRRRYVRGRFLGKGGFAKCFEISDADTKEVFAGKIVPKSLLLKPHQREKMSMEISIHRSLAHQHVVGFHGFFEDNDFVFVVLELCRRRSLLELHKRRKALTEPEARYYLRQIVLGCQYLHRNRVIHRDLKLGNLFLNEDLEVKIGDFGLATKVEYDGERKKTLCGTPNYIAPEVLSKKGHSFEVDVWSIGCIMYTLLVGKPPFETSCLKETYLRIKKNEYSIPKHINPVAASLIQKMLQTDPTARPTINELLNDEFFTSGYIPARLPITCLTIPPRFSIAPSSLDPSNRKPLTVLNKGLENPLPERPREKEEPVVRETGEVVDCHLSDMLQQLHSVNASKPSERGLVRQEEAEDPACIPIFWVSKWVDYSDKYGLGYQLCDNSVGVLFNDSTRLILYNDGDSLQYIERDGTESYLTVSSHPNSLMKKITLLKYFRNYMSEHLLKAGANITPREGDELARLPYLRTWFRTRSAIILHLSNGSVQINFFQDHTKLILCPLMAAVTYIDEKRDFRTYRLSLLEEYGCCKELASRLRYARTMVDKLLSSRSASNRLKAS
# An asterisk follows results filed as active; ? = inconclusive; · = not tested or not shown. Calls come from the whole dose curve; as a rule, active = well fitted curve in the direction sought with a large enough effect; inconclusive = small, poorly fitted or top-dose-only effect, or another doubt; inactive = no such curve, though single readings can be large; an effect the other way counts as inactive or inconclusive. Potency is the fitted concentration of half-maximal effect.
SMILES,BRCA1 expr act,VDR inhibitor,Tb PFK block,PLK1 PBD block
CCOC(=O)c1c(C)oc2nc(C)nc(NCCc3ccc(OCC)cc3)c12,·,8%,·,·
CN1C(=O)CC(=O)N(C)c2cc(S(=O)(=O)N(C)Cc3ccccc3)ccc21,8%,?,-5%,7.5µM*
CCCOc1ccc(N2CC(C(=O)Nc3cccc(Cl)c3Cl)CC2=O)cc1 (stereo not given),·,-19%,·,·
COc1cc(C(C)=O)ccc1OCC(=O)N1CCCC1c1ccc2c(c1)OCCCO2 (stereo not given),-4%,·,·,-1%
Oc1ccc2ccccc2c1CNc1ccccc1,-17%,22µM*,·,3.4µM*
COc1ccc(C(=O)COC(=O)c2nn(C)cc2Cl)cc1,43%,-7%,3%,-10%
CCOC(=O)CNC(=O)CSc1nc(-c2ccc(C)cc2)ns1,18%,?,1%,-26%
O=C(Cn1ncc2c([nH]c3ccccc32)c1=O)N1CCN(c2ccc(F)cc2)CC1,2%,-19%,2%,?
c1ccc(CNc2nc(-c3ccc4c(c3)OCO4)nc3ccccc23)cc1,·,45µM*,·,·
Cc1ccc2nc(Cl)c(-c3ccccc3)cc2c1,17%,10%,·,-3%
c1ccc(Nc2ncnc3ccc(-c4ccoc4)cc23)cc1,·,32µM*,·,·
Cc1ccc2nc(CCl)[n+]([O-])c(-c3ccccc3)c2c1,-21%,?,1%,3.4µM*
COc1ccc(OC)c(-c2csc(NC(=O)COC(=O)c3ccc(NC(=O)CC#N)cc3)n2)c1,1%,14%,21µM*,-3%
O=C1N=c2ccccc2=C1c1c(O)[nH]c2c(C(F)(F)F)cccc12,-28%,35µM*,2%,27µM*
CN(C(=S)NC(=O)C1(C)CC1(Cl)Cl)c1ccccc1 (stereo not given),6%,1%,-5%,-2%
COC(=O)C(Cc1ccccc1)NS(=O)(=O)c1cc(Br)ccc1Br (stereo not given),·,-2%,·,·
O=C(Cc1ccc(Cl)cc1)Nc1ccc(Cl)cn1,?,18%,-17%,-16%
COC(=O)C(NC(=O)CCc1nnc2ccc(N3CCCCC3)nn12)C(C)C (stereo not given),11µM*,3%,1%,-12%
N#Cc1c(NC(=O)c2ccco2)sc2c1CCC2,5%,-10%,-3%,30µM*
O=c1[nH]c(=O)c2nc(-c3ccc(Cl)cc3)cnc2[nH]1,1%,-8%,6%,-12%
COC(=O)c1ccc(Cc2ccc(C(=O)OC)o2)o1,16%,1%,-2%,-1%
CCc1ccc(NC(=O)Cn2c(=O)n(CCCC(=O)NCCc3ccc(OC)c(OC)c3)c(=O)c3ccccc32)cc1,6%,3%,·,·
CCOc1nc2cccc(C(=O)OC(C)OC(=O)OC3CCCCC3)c2n1Cc1ccc(-c2ccccc2-c2nn[nH]n2)cc1 (stereo not given),·,45µM*,·,·
O=[N+]([O-])c1ccc(O)c(/C=N/Nc2ccccc2Cl)c1,0%,11%,-10%,27µM*
Cc1noc(C)c1-c1nc(N(C)Cc2ccco2)c2ccccc2n1,·,28µM*,·,·
SMILES,BRCA1 expr act,VDR inhibitor,Tb PFK block,PLK1 PBD block
CC/C=C\C/C=C\C/C=C\C/C=C\C/C=C\C/C=C\CCC(=O)NCCO,·,-12%,·,·
Cc1ccc(NC(=O)CN(C)S(=O)(=O)c2ccc3[nH]c(=O)oc3c2)c(C)c1,0%,-15%,2%,-23%
CN(C)c1ccc(CN(CC2CCCO2)C(=O)COc2ccccc2Cl)cc1 (stereo not given),·,8%,·,·
Cc1onc(-c2ccccc2Cl)c1C(=O)N1CC(C)OC(C)C1 (stereo not given),-6%,?,-7%,30µM*
CCCn1c(=O)c2ccccc2n2c(SCC(=O)NCc3cccs3)nnc12,0%,-26%,-2%,27µM*
O=C(N/N=C/c1cc([N+](=O)[O-])ccc1O)C(O)(c1ccccc1)c1ccccc1,-66%,-7%,1%,-18%
CC(C)(C)c1cc(CNC2CS(=O)(=O)C[C@@H]2O)cc(C(C)(C)C)c1O (stereo not given in full),0%,50µM*,-1%,?
O=C(Nc1nc2ccc(S(=O)(=O)N3CCCC3)cc2s1)c1ccc(F)cc1,0%,-6%,·,·
CCOC(=O)[C@]12CCC=C1N(Cc1cccc3ccccc13)C(=O)[C@H](CC(=O)NCc1ccc(C)o1)C2,-39%,·,·,-12%
Cc1cc([N+](=O)[O-])ccc1NC(=O)c1cc2ccccc2o1,7.9µM*,-7%,2%,-9%
COc1ccc(CCNC(=O)CCc2cn(Cc3ccc(C)cc3)c3ccccc23)cc1OC,·,2%,·,·
COCCCNC(=O)c1sc2nc3n(c(=O)c2c1C)CCC3,·,3%,·,·
Cc1cccc(C)c1-n1nnnc1C1(C)CCC(=O)N1CCc1ccc(O)cc1 (stereo not given),12%,·,·,-8%
Cn1nc(C(=O)N2CCCC2)c2ccccc2c1=O,-9%,-10%,-6%,-8%
COc1cc(-c2coc3cc(O[C@H]4OC(CO)C(O)C(O)C4O)c(OC)c(O)c3c2=O)cc(O)c1OC (stereo not given in full),·,-7%,·,·
N=C1/C(=C/c2cccs2)C(=O)N=C2SN=C(SCc3ccccc3)N12,42%,12%,-1%,27µM*
CCOC(=O)N1CCN(C(=O)CSc2nnc(-c3cccc(OC)c3)o2)CC1,-25%,?,8%,3.4µM*
COc1ccc(/C=C2\C(=O)NC(=O)c3ccccc32)cc1OC,-32%,?,·,4.7µM*
O=C(N/N=C/c1ccccc1)c1ccc(N2CCOCC2)c([N+](=O)[O-])c1,-1%,-15%,-17%,0%
CC1CCCCN1C(=O)Cn1cnc2cc([N+](=O)[O-])ccc2c1=O (stereo not given),2%,?,1%,9.5µM*
COc1cccc(C(=O)Nc2cccc(SC)c2)c1,13µM*,12%,-5%,-6%
O=C(NCC1CCCCC1)c1ccc2sc([C@H]3C[C@H](O)[C@@H](CO)O3)nc2c1,17%,·,·,-9%
COc1ccc(CCNC(=O)c2cccn2C)cc1,2.8µM*,9%,4%,0%
CCOc1ccc(Nc2nc3ccccc3n2C)cc1,2.5µM*,-4%,·,-18%
O=C(NCCc1ccccc1)c1c2c(nc3ccccc13)C(=O)N(C1CCCCC1)C2,·,13%,·,·
Cc1cc2c(c(C)c1Cl)C(c1ccc3c(c1)OCO3)CC(c1ccccc1)O2 (stereo not given),·,-8%,·,·
Cn1c(-c2ccc(C=O)s2)nc2ccccc21,11µM*,8%,-7%,-2%
CCOc1ccccc1NC(=O)COC(=O)CN(C)S(=O)(=O)c1ccc(C)cc1,6%,?,?,27µM*
